Screens: PubChem, several laboratories
MazEF act – activators of E. coli MazEF toxin-antitoxin RNase, primary screen, biochemical, fluorescence, uHTS; Endoribonuclease toxin MazF (Escherichia coli (strain K12)), P0AE70; FAM/BHQ RNA-DNA oligo cleavage fluorescence, 5 h; activation, % at 20 µM; hit rate 0.32% among 350,000; AID 504720, 2011; in the data active means activation above about 50%
Target sequence (P0AE70 whole entry, looked up): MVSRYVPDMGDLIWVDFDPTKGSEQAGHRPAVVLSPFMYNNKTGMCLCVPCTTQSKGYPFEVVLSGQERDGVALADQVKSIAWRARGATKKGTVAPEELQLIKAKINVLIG
PfHsp40 yeast – rescue of yeast from PfHsp40 toxicity, primary screen, S. cerevisiae, ATP luminescence; S. cerevisiae expressing PfHsp40, growth rescue; growth rescue, % at 12.5 µM; hit rate 0.68% among 340,000; AID 504582, 2011; in the data active means growth rescue above about 28%, passing the limit was not always enough;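 further: yeast W303a lacking pdr1 and pdr3 grown in galactose medium; growth measured after three days at 30 °C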
PrPC TRFRET – inhibitors of human cell surface prion protein PrPC, primary screen, cell-based, TR-FRET; AID 720596, 2013; inhibition, % at 13.8 µM; TR-FRET read-out; Major prion protein (Homo sapiens), P04156; hit rate 0.43% among 370,000; in the data active means inhibition above about 24%; further: 0% = median of the test wells and 100% = reference compound wells
SSB-PriA inh – inhibitors of Klebsiella pneumoniae PriA binding to SSB C-terminal tail, primary screen, biochemical, AlphaScreen. inhibition, % at 33 µM. AlphaScreen SSBct-PriA binding, biotinylated peptide. hit rate 0.6% among 430,000; in the data active means inhibition mostly above about 37%, no sharp cut-off; inactive means mostly below about 20%;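 further: plate controls were negative control peptide for no effect and reference peptide for full effect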
PrP UTR inh – inhibition of PrP 5' UTR reporter expression. cell-based PrP 5' UTR mRNA reporter, plate reader. inhibition, % (concentration not given with the values). hit rate 0.35% among 340,000. AID 488862, 2010; in the data active means inhibition above about 52%; further: 0 = median of the neutral control wells
* marks the source's active call; other numbers are inactive results; ! = not confirmed by another sample. Shown are actives, neighbours in structure and some others; about 1.8% of the full set was active somewhere.

Results for COc1ccc(Cn2cc3c(-c4ccc(F)cc4)nnc-3c3cc(OC)c(OC)cc32)cc1 ?
MazEF act: 557.9*; PfHsp40 yeast: -0.6; PrPC TRFRET: 22.1; SSB-PriA inh: -9.3; PrP UTR inh: -23.2

How did Cc1ccc(N=Cc2sc(O)c3ccccc23)cc1 do in these assays?
MazEF act: -53.0; PfHsp40 yeast: 0.3; PrPC TRFRET: 0.8; SSB-PriA inh: -8.7; PrP UTR inh: -88.0

Results for O=C(CSc1nccn1Cc1ccc2c(c1)OCO2)Nc1ccc2c(c1)OCCO2 ?
SSB-PriA inh: 11.0

Results for CON=Cc1ccc(Sc2ccccc2)c([N+](=O)[O-])c1 ?
SSB-PriA inh: 54.5*

What do the screens show for `C=CC(=O)Nc1cccc(Nc2nc(N[C@H]3CC[C@H](N(C)C)CC3)nc3c2ncn3C(C)C)c1`?
MazEF act: 14.8; PfHsp40 yeast: -1.4; PrP UTR inh: 71.2*

How did O=C(c1cc2sccc2n1Cc1ccc(F)cc1)N1CCCc2ccccc21 do in these assays?
MazEF act: -29.8; PfHsp40 yeast: 1.5; PrPC TRFRET: -3.9; SSB-PriA inh: 2.0; PrP UTR inh: -1.9

Results for NC(=NOC(=O)Nc1ccccc1)c1cccc(C(F)(F)F)c1 ?
SSB-PriA inh: -13.9

Results for CCCCN1C(=O)/C(=C/C=C2\Oc3ccccc3N2CC)SC1=S ?
MazEF act: inactive; PfHsp40 yeast: -2.0; PrPC TRFRET: -14.7; SSB-PriA inh: -3.5; PrP UTR inh: -23.0

What do the screens show for `CC[C@H](C)C(=O)O[C@H]1C[C@@H](C)C=C2C=C[C@H](C)[C@H](CC[C@@H]3C[C@@H](O)CC(=O)O3)[C@H]21`?
MazEF act: 6.8; PfHsp40 yeast: 69.0*!; PrPC TRFRET: 2.8; SSB-PriA inh: 11.8; PrP UTR inh: -13.8

What do the screens show for `COC(=O)c1[nH]c2cccc(OC)c2c1NC(=O)CN1CCOCC1`?
MazEF act: -5.6; PfHsp40 yeast: 51.6*; PrPC TRFRET: 2.3; SSB-PriA inh: -13.6; PrP UTR inh: -17.5

What do the screens show for `Cc1cccnc1C(NC(=O)C1CCN(Cc2ccc3ccccc3n2)CC1)c1ccc(Cl)cc1` (stereo not given)?
PrPC TRFRET: -0.6

What do the screens show for `O=C(CSc1nc(-c2cccc([N+](=O)[O-])c2)cs1)NCc1ccccc1`?
SSB-PriA inh: 2.0

What do the screens show for `COc1ccc(-c2cc(C(=O)NNC(=S)NC(=O)c3c(-c4ccccc4)noc3C)[nH]n2)cc1`?
MazEF act: -9.4; PfHsp40 yeast: 286.9*; PrPC TRFRET: -3.6; SSB-PriA inh: 10.5; PrP UTR inh: -29.5

How did CCc1ccc(S(=O)(=O)NCC2(N3CCOCC3)CCCCC2)cc1 do in these assays?
MazEF act: 0.7; PfHsp40 yeast: -0.2; PrPC TRFRET: 0.4; SSB-PriA inh: -0.1; PrP UTR inh: -10.8

What do the screens show for `O=C1c2ccccc2CCCC12N=NCC2c1cccc2ccccc12` (stereo not given)?
MazEF act: -3.4; PfHsp40 yeast: 108.6*; PrPC TRFRET: 3.6; SSB-PriA inh: -8.4; PrP UTR inh: -5.7

Results for CCCN1CCCc2cc(CCNC(=O)CCc3ccc(OC)cc3)ccc21 ?
SSB-PriA inh: 66.0*

How did Cc1ccnc2nc(C(=O)NC3CCCc4ccccc43)nn12 (stereo not given) do in these assays?
MazEF act: 7.6; PfHsp40 yeast: 147.5*; PrPC TRFRET: 2.0; SSB-PriA inh: 8.6; PrP UTR inh: 0.1

What do the screens show for `COc1cccc(-c2sc3ccc(OC)cc3c2C#CC2(O)CCCCC2)c1`?
MazEF act: -3.2; PfHsp40 yeast: -0.8; PrPC TRFRET: 4.8; SSB-PriA inh: -6.0; PrP UTR inh: -21.4

How did O=C(CSCc1ccccc1)NCCOc1ccc2nnc(-c3ccccc3)n2n1 do in these assays?
SSB-PriA inh: 0.0

What do the screens show for `Cc1noc(C)c1-c1ccc2nc[nH]c(=O)c2c1`?
MazEF act: 2.3; PfHsp40 yeast: 0.1; PrPC TRFRET: -2.3; SSB-PriA inh: -7.7; PrP UTR inh: -20.4

Results for Cc1cc(N2CCCC2)nc(Nc2ccc(NS(=O)(=O)c3ccc(Cl)cc3)cc2)n1 ?
SSB-PriA inh: -9.0

What do the screens show for `CSCCC(NC(=O)c1ccccc1Cl)C(=O)NCc1ccncc1` (stereo not given)?
MazEF act: 5.1; PfHsp40 yeast: -1.6; PrPC TRFRET: 1.4; SSB-PriA inh: -8.2; PrP UTR inh: -14.3

What do the screens show for `COc1ccc(-c2oc3ccccc3c2C#Cc2cncn2C)cc1`?
MazEF act: -4.2; PfHsp40 yeast: 336.4*; PrPC TRFRET: -1.1; SSB-PriA inh: -6.5; PrP UTR inh: -20.4

How did CCc1cc(=O)oc2c(C)c(O)c(CN3CCCCC3)cc12 do in these assays?
MazEF act: 9.0; PfHsp40 yeast: -0.3; PrPC TRFRET: -2.8; SSB-PriA inh: -11.2; PrP UTR inh: -6.3

Results for C/C(=N\Nc1ccc([N+](=O)[O-])cc1)c1ccco1 ?
MazEF act: 0.8; PfHsp40 yeast: 64.2*; PrPC TRFRET: -20.8; PrP UTR inh: -76.8

How did O=[N+]([O-])c1ccc(N2CCCC2)cc1N1CCCC1 do in these assays?
MazEF act: -2.4; PfHsp40 yeast: -0.2; PrPC TRFRET: -20.3; SSB-PriA inh: 46.5*; PrP UTR inh: 0.9

What do the screens show for `CCOc1ccc(OCCC(=O)OCC(=O)c2c(N)n(CC(C)C)c(=O)n(C)c2=O)cc1`?
MazEF act: -1.1; PrPC TRFRET: 0.7

What do the screens show for `N=c1n(CC(=O)c2ccc([N+](=O)[O-])cc2)c2ccccc2n1Cc1ccccc1Cl`?
MazEF act: 9.0; PfHsp40 yeast: -1.7; PrPC TRFRET: 2.6; SSB-PriA inh: 0.1; PrP UTR inh: 8.3

How did O=C1CC(c2cccnc2)=NN1c1ccccc1 do in these assays?
MazEF act: 3.3; PfHsp40 yeast: 90.8*; PrPC TRFRET: -1.0; SSB-PriA inh: -21.7; PrP UTR inh: -17.1

What do the screens show for `COc1cc2c(c(OC)c1)C(c1cccc(OC)c1OC)CC(=O)N2` (stereo not given)?
MazEF act: 6.6; PfHsp40 yeast: 0.3; PrPC TRFRET: 2.6; SSB-PriA inh: 115.4*; PrP UTR inh: -23.2

What do the screens show for `N=c1c2c(n(Cc3ccc(Br)cc3)c3c1CCC3)CCCC2`?
MazEF act: 19.1; PfHsp40 yeast: -0.7; PrPC TRFRET: 11.0; SSB-PriA inh: 12.2; PrP UTR inh: -17.5

How did O=[N+]([O-])c1ccc(-[n+]2nc(-c3ccccc3)nn2-c2ccccc2)cc1 do in these assays?
MazEF act: 1.8; PfHsp40 yeast: -1.2; PrPC TRFRET: -30.2; SSB-PriA inh: 100.5*; PrP UTR inh: -3.9

How did Cc1cc(Nc2ccccc2)c2c([N+](=O)[O-])ccc(C)c2n1 do in these assays?
MazEF act: 6.2; PfHsp40 yeast: -1.0; PrPC TRFRET: -4.0; SSB-PriA inh: 60.4*; PrP UTR inh: -13.0

What do the screens show for `COc1cc(OC)c(OC)cc1C=NN(C)c1ccccc1`?
SSB-PriA inh: 72.6*

How did O=C(c1cccs1)c1coc2ccc(O)cc12 do in these assays?
MazEF act: 5.3; PfHsp40 yeast: 47.8*; PrPC TRFRET: 5.4; SSB-PriA inh: -7.5; PrP UTR inh: -101.2

Results for CC1Cc2ccccc2N1CC(=O)c1c(N)n(Cc2ccccc2)c(=O)n(C)c1=O (stereo not given) ?
MazEF act: 12.4; PfHsp40 yeast: 0.4; PrPC TRFRET: 2.4; SSB-PriA inh: 6.8; PrP UTR inh: -20.2
